Assay results: the supplement of paper PMC10849652
Targets with a hit are over-represented here; the source holds about 7,900 in all. About 0.6% of all pairs of compound and target were hits. Unmarked numbers belong to inactive results.

Experiments:
Assay in all cases: log2 fold change, soluble protein after heating vs DMSO (PISA); higher = thermal stabilisation; K562 cells, 10 uM, 30 min; active = over 0.2 and 3.5 SD of the protein, either way, in both replicates (recomputed)
bafetinib = compound: Cc1ccc(NC(=O)c2ccc(CN3CC[C@H](N(C)C)C3)c(C(F)(F)F)c2)cc1Nc1nccc(-c2cncnc2)n1 [bafetinib]
Procedure, shortened: (§1)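 Quantification of soluble protein used TMTpro 16plex LC-MS/MS, with channel sums equalised. Samples were the supernatant after 21,000xg for 90 min of pooled aliquots from K562 cells (2×10^6 cells/mL) treated with 10 μM compound for 30 min, heated for 3 min over 48°C-58°C, and extracted in PBS with 0.5% NP-40 at 4°C. Values, from duplicates, describe thermal stability against control samples on a log2 fold-change scale.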

[1] = compound: Cc1cccc(CC(=O)N2CCc3c2ccc(-c2cn(C)c4ncnc(N)c24)c3F)n1
Procedure, shortened: as §1

nilotinib = compound: Cc1cn(-c2cc(NC(=O)c3ccc(C)c(Nc4nccc(-c5cccnc5)n4)c3)cc(C(F)(F)F)c2)cn1 [nilotinib]
Procedure, shortened: as §1

[2] = compound: Cc1nc(Nc2n[nH]c3c2CN(C(=O)N[C@H](CN(C)C)c2ccccc2)C3(C)C)c2sccc2n1
Procedure, shortened: as §1

dasatinib = compound: Cc1nc(Nc2ncc(C(=O)Nc3c(C)cccc3Cl)s2)cc(N2CCN(CCO)CC2)n1 [dasatinib]
Procedure, shortened: as §1

[3] = compound: Cc1ncc(-c2ccnc(Nc3ccc(S(C)(=O)=O)cc3)n2)n1C(C)C
Procedure, shortened: as §1

[4] = compound: Cn1cc(-c2ccc3c(c2)CCN3C(=O)Cc2cccc(C(F)(F)F)c2)c2c(N)ncnc21
Procedure, shortened: as §1

[5] = compound: Cn1cc(-c2ccc3nnc(C(F)(F)c4ccc5ncccc5c4)n3n2)cn1
Procedure, shortened: as §1

tipifarnib = compound: Cn1cncc1[C@@](N)(c1ccc(Cl)cc1)c1ccc2c(c1)c(-c1cccc(Cl)c1)cc(=O)n2C [tipifarnib]
Procedure, shortened: as §1

mubritinib = compound: FC(F)(F)c1ccc(/C=C/c2nc(COc3ccc(CCCCn4ccnn4)cc3)co2)cc1 [mubritinib]
Procedure, shortened: as §1

[6] = compound: NC(=O)Nc1cc(-c2cccc(F)c2)sc1C(=O)N[C@H]1CCCNC1
Procedure, shortened: as §1

[7] = compound: NC(=O)c1cnc(N[C@@H]2CCCC[C@@H]2N)nc1Nc1cccc(-n2nccn2)c1
Procedure, shortened: as §1

[8] = compound: NC1(c2ccc(-c3nc4ccn5c(=O)[nH]nc5c4cc3-c3ccccc3)cc2)CCC1
Procedure, shortened: as §1

[9] = compound: NCC(=O)Nc1ccc(-n2nc(C(F)(F)F)cc2-c2ccc3c(ccc4ccccc43)c2)cc1
Procedure, shortened: as §1

entinostat = compound: Nc1ccccc1NC(=O)c1ccc(CNC(=O)OCc2cccnc2)cc1 [entinostat]
Procedure, shortened: as §1

vorinostat = compound: O=C(CCCCCCC(=O)Nc1ccccc1)NO [vorinostat]
Procedure, shortened: as §1

citarinostat = compound: O=C(CCCCCCNC(=O)c1cnc(N(c2ccccc2)c2ccccc2Cl)nc1)NO [citarinostat]
Procedure, shortened: as §1

silmitasertib = compound: O=C(O)c1ccc2c(c1)nc(Nc1cccc(Cl)c1)c1ccncc12 [silmitasertib]
Procedure, shortened: as §1

[10] = compound: O=C1NC(=O)C(c2cnc3ccccn23)=C1c1cn2c3c(cc(F)cc13)CN(C(=O)N1CCCCC1)CC2
Procedure, shortened: as §1

[11] = compound: c1cc(OCCN2CCCCC2)cc(-c2n[nH]c3ccc(-c4nnc[nH]4)cc23)c1
Procedure, shortened: as §1

UniProt Q00535, sequence (Q00535 whole entry, looked up): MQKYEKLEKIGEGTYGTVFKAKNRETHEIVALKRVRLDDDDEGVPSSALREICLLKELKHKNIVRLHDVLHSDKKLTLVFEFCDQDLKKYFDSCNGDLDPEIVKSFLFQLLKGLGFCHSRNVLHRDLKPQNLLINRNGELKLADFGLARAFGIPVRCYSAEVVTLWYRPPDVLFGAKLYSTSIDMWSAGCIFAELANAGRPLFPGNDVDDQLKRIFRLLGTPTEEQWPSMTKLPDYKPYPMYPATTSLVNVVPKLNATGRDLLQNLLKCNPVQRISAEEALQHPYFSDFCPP
UniProt P35790, sequence (P35790 whole entry, looked up): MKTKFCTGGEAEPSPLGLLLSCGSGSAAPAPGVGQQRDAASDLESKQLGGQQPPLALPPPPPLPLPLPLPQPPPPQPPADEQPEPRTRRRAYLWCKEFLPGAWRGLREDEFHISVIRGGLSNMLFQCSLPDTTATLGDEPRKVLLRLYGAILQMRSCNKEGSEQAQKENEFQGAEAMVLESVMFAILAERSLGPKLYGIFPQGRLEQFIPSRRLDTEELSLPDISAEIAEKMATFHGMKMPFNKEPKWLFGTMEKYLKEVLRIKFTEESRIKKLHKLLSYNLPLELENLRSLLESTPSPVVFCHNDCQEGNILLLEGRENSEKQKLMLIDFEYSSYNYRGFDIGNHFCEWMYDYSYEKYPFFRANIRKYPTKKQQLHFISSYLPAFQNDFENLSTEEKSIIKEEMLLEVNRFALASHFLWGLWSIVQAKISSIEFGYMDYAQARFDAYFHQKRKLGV
UniProt Q00587, sequence (Q00587 whole entry, looked up): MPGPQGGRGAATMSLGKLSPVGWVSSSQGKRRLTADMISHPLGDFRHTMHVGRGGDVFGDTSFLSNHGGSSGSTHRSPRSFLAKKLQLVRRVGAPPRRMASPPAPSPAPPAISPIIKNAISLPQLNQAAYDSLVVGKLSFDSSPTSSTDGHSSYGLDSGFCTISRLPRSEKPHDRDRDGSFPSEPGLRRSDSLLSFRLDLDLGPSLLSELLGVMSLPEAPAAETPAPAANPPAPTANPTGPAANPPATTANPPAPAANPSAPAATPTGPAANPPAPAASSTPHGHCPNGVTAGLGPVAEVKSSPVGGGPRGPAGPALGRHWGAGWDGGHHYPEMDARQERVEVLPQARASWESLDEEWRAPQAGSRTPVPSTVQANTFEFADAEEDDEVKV
UniProt P51798, sequence (P51798 whole entry, looked up): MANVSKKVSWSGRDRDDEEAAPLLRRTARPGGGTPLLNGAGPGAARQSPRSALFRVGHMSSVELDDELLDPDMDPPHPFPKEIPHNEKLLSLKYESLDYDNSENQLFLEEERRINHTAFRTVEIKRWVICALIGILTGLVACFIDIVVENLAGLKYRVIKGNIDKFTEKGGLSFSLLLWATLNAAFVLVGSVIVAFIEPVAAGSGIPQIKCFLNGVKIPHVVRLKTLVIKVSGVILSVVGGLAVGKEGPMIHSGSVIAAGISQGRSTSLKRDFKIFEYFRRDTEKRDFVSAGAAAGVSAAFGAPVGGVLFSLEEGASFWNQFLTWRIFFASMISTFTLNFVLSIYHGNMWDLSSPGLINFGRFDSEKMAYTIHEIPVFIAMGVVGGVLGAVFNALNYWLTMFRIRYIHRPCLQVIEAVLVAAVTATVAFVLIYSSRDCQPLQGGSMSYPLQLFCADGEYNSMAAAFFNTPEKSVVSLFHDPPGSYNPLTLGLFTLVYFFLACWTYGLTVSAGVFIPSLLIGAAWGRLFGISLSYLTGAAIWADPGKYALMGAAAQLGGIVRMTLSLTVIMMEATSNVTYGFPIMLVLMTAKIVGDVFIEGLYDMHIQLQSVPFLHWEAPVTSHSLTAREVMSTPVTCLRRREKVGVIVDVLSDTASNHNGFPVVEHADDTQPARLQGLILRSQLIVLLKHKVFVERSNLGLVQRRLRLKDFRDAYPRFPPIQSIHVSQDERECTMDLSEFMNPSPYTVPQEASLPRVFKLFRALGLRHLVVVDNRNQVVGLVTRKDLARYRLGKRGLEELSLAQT
UniProt Q5T6V5, sequence (Q5T6V5 whole entry, looked up): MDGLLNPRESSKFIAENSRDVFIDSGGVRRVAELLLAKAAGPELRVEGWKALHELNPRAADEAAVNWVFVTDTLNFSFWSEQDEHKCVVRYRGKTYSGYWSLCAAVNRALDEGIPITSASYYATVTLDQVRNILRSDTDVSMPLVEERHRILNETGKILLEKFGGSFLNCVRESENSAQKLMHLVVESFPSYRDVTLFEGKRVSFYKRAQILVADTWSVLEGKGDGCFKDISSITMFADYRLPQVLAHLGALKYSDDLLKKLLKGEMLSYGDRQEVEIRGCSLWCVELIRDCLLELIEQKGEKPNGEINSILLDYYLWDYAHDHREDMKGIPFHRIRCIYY
UniProt Q00534, sequence (Q00534 whole entry, looked up): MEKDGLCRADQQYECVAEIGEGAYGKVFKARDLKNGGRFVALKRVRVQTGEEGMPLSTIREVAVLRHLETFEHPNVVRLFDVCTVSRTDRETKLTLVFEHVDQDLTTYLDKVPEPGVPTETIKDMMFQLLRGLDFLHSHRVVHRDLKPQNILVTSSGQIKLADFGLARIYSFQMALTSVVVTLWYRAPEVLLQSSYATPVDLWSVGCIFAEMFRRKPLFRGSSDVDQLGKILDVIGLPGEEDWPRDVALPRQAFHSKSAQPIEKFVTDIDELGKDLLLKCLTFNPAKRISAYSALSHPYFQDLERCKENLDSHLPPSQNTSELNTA
UniProt Q96LT7, sequence (Q96LT7 whole entry, looked up): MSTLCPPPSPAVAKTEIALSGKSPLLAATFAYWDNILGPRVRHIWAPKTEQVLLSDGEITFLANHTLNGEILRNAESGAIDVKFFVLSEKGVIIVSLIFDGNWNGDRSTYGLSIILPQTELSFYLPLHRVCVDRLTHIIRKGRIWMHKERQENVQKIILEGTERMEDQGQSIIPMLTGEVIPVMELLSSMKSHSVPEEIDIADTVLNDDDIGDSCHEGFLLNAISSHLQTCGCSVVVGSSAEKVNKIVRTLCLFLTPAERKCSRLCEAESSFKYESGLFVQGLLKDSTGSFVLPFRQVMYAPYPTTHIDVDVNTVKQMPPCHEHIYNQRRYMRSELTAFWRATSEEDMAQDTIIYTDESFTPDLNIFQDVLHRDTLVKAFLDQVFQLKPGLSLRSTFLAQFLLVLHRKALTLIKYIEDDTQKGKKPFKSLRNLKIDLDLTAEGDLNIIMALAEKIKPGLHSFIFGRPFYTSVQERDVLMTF
UniProt P06493, sequence (P06493 whole entry, looked up): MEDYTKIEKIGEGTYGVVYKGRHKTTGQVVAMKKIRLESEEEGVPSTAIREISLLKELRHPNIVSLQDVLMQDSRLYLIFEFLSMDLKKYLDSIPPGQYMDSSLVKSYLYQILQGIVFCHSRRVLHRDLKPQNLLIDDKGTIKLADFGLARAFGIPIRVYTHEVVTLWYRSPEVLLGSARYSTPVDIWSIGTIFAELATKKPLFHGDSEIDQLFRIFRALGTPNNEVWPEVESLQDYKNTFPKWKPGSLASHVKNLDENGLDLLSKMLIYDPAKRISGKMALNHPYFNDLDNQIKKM
UniProt P14635, sequence (P14635 whole entry, looked up): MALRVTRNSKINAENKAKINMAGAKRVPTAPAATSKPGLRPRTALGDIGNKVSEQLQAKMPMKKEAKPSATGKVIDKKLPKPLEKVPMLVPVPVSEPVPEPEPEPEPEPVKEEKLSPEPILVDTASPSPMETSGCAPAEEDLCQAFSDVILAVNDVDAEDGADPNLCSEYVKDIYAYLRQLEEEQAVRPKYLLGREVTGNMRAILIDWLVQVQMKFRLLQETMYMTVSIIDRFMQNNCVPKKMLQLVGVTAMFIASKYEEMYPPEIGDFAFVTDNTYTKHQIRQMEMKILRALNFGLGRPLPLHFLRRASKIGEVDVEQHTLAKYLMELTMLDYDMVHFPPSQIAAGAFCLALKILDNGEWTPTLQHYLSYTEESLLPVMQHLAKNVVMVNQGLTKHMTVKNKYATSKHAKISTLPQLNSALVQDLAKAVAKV
UniProt Q96G23, sequence (Q96G23 whole entry, looked up): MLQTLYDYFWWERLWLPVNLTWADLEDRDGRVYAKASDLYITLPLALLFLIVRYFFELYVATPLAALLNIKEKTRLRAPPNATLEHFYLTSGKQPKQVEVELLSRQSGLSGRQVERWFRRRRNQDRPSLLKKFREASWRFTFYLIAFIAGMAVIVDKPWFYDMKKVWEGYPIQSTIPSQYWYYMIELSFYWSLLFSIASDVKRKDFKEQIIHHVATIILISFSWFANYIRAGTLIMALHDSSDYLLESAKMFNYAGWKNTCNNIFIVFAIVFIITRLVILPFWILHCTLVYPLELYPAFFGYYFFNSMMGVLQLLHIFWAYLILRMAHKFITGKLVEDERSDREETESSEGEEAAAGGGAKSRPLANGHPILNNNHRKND
UniProt O76031, sequence (O76031 whole entry, looked up): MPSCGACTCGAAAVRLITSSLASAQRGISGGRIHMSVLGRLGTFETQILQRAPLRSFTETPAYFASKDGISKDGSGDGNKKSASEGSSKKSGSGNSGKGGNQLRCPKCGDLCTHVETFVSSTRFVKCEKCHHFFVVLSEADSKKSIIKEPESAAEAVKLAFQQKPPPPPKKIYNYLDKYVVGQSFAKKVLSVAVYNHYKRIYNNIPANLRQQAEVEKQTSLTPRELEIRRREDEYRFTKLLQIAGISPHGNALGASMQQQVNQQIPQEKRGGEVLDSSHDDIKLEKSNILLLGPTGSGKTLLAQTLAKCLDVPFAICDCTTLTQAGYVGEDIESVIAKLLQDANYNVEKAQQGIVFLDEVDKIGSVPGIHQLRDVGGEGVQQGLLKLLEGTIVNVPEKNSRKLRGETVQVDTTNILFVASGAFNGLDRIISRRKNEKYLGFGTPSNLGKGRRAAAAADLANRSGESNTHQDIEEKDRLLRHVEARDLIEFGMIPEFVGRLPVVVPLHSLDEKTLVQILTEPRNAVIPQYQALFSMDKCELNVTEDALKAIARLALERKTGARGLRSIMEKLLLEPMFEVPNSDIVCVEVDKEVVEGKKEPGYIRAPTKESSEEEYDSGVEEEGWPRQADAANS
UniProt Q9P0B6, sequence (Q9P0B6 whole entry, looked up): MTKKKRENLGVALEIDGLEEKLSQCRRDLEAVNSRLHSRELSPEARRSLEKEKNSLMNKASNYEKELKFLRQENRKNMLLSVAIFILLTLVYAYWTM

Target	log2 fold change (bafetinib)	log2 fold change [1]	log2 fold change (nilotinib)	log2 fold change [2]	log2 fold change (dasatinib)	log2 fold change [3]	log2 fold change [4]	log2 fold change [5]	log2 fold change (tipifarnib)	log2 fold change (mubritinib)	log2 fold change [6]	log2 fold change [7]	log2 fold change [8]	log2 fold change [9]	log2 fold change (entinostat)	log2 fold change (vorinostat)	log2 fold change (citarinostat)	log2 fold change (silmitasertib)	log2 fold change [10]	log2 fold change [11]
CDK6 (UniProt Q00534)	-0.017	-0.002	-0.021	-0.079	-0.01	0.081	-0.019	-0.033	-0.043	0.012	-0.004	-0.082	-0.017	-0.003	0.009	0.005	-0.006	0.131	0.146	0.017
CHKA (UniProt P35790)	0.123	-0.023	0.178	0.149	0.07	0.088	-0.02	-0.081	-0.026	-0.024	0.015	-0.316 (active)	0.014	0.012	-0.023	-0.034	-0.055	0.013	-0.011	-0.012
CERS2 (UniProt Q96G23)	-0.177	0.064	-0.128	-0.015	-0.113	0.028	-0.034	0.028	-0.074	-0.03	-0.015	0	-0.103	-0.019	0.04	0.057	0.035	-0.018	0.027	-0.087
CDC42EP1 (UniProt Q00587)	-0.115	0.092	-0.072	-0.59 (active)	-0.2	-0.211	0.079	0.051	0.049	0.007	-0.272	-0.258	-0.399	-0.063	0.1	0.158	0.108	-0.04	-0.118	-0.138
CORO2A (UniProt Q92828)	0.021	0.015	-0.047	-0.052	-0.066	-0.049	-0.017	-0.255	-0.005	0.048	0.069	-0.027	-0.287 (active)	-0.085	-0.061	0.027	-0.114	-0.019		-0.212
CLCN7 (UniProt P51798)	-0.24	0.083	-0.035	-0.012	-0.091	-0.111	0.011	0.049	0.038	-0.02	-0.009	-0.162	-0.674 (active)	-0.048	0.07	0.054	0.107	0.036	0.021	-0.078
C9orf72 (UniProt Q96LT7)	0.029	-0.018	0.031	0.073	-0.004	0.006	0.085	-0.05	0.033	0.021	0.028	-0.041	-0.148	-0.009	-0.011	0.232		-0.067	-0.011	
CDK5 (UniProt Q00535)	-0.091	0.035	-0.055	-0.142	-0.078	-0.034	-0.033	-0.031	-0.054	-0.103	-0.045	-0.01	-0.065	-0.082	0.016	0.007	0.06	0.016	-0.1	-0.05
C16orf58 (UniProt Q96GQ5)	-0.112	0.052	-0.036	0.029	-0.046	-0.01	0.084	0.012	0.003	0.021	-0.047	-0.05	-0.111	-0.08	0.001	0.026	0.034	0.032	-0.027	-0.017
CPSF6 isoform 2 (UniProt Q16630)	0.079	-0.136	0.06	-1.43 (active)	0.009	0.014	0.039	-0.008	0.031	0.006	-0.027	-0.037	-0.01	0.029	-0.008	-0.007	0.004	-0.225 (active)	-0.003	-0.179
CCDC167 (UniProt Q9P0B6)	-0.024	-0.057	-0.03	-0.035	0.193	0.026	-0.185	-0.018	0.142	-0.043	0.014		0.046		0.031	0.008	-0.014	0.135	0.038	0.009
CPT2 (UniProt P23786)	-0.115	0.008	0.096	-0.003	0.217	0.047	0.268	0.265	-0.076	0.763 (active)	-0.045	-0.264	0.193	-0.052	0.174	-0.097	-0.109	-0.08	0.014	0.157
CCNB1 (UniProt P14635)	-0.018	0.009	0.04	-0.156	0.02	-0.025	0.006	0.003	0.02	0.08	-0.031	-0.015	-0.03	0.016	-0.002	0	0.031	-0.015	-0.076	-0.032
CLPX (UniProt O76031)	0.008	-0.074	-0.006	0.042	0.006	-0.019	-0.012	0.032	0.052	-0.048	0.01	0.011	-0.031	-0.01	-0.019	0.007	0.011	0.022	0.058	-0.05
C9orf64 (UniProt Q5T6V5)	0.031	0.218	-0.045	-0.094	-0.197	-0.04	0.079	0.085	-0.163	0.282	0	-0.155	-0.338	-0.02	0.088	0.167	0.064	0.037	0.012	-0.106
CDK1 (UniProt P06493)	0.002	-0.022	0.022	-0.196	-0.092	-0.199	-0.067	-0.023	-0.019	0.083	-0.036	0.004	-0.068	-0.047	0	0.05	0.051		-0.079	-0.032
